High-throughput results (PubChem BioAssay)
Only some compounds are listed: those with a hit (about 3.5% of all), similar ones and a draw of the others.
Pf apPOL inh – Pf-apPOL DNA polymerase inhibition | Recombinant Pf-apPOL, molecular beacon fluorescence, 1.5 h | inhibition, % at 10 µM | 0.25% of 210,000 active | AID 1794808
mHTT-CaM PPI inh – inhibitors of human mutant huntingtin-calmodulin interaction | P42858 | AlphaScreen His-mHTT/GST-CaM binding, luminescence | inhibition, % at 15 µM | 3.6% of 190,000 active | AID 1671202
Large screens that a line does not name were inactive; ! = a repeat was not active. No stated cut-off is given here; in the data, active means inhibition above about 50%; inactive means the rest.

COc1ccc(NC(=O)C2CCCN(c3nccnc3Oc3ccccc3C)C2)cc1F (stereo not drawn)	none
O=C(c1ccc2nc(-c3ccco3)c(-c3ccco3)nc2c1)N(CCO)c1ccccc1	mHTT-CaM PPI inh 67
Cc1cccc(CNC(=O)c2nn(C)c3c2CN(C(=O)c2cccc(Cl)c2)CC3)c1	mHTT-CaM PPI inh 76
Cc1ccc(NC(=O)CSc2nc3c([nH]c4ccccc43)c(=O)n2C)cc1Cl	none
COc1cc(C=C2SC(=S)N(CC(=O)O)C2=O)ccc1O	none
COc1ccc(O)c(C2=Nc3ccccc3N=C(c3cccc([N+](=O)[O-])c3)C2)c1	mHTT-CaM PPI inh 57
O=C1N=C(N2CCCCC2)S/C1=C/c1ccc(Cl)cc1	none
COc1ccc(C=C2Oc3c(ccc(O)c3CN3CCCC(C)C3)C2=O)c(OC)c1OC (stereo not drawn)	none
Cc1nc(CC(=O)NC2CCc3[nH]c4ccc(Cl)cc4c3C2)c(C)s1 (stereo not drawn)	mHTT-CaM PPI inh 99.3
CCSc1ccccc1C(=O)Nc1nnc(C2CCCCC2)o1	none
CCn1c(=O)c(-c2ccc(C(=O)NC(C)(C)C)cc2)nc2ccccc21	none
O=C1c2ccccc2-c2onc3c(Br)cc(O)c1c23	mHTT-CaM PPI inh 58
O=C(c1ccco1)N1CCCC(OCc2nc(-c3cccnc3)no2)C1 (stereo not drawn)	none
CC1C(=O)N(Cc2cn(Cc3ccco3)nn2)CCS(=O)(=O)N1Cc1ccc(-c2ccccc2C(F)(F)F)cc1 (stereo not drawn)	mHTT-CaM PPI inh 68
CC(C)(C)c1ccc(S(=O)(=O)N2CCC(Oc3ccc4c(c3)OCO4)CC2)cc1	none
C[C@@H]1CC=C[C@H]2[C@H]1C(=O)N(Cc1ccccc1)[C@H]2c1ccoc1	none
COc1ccc(N2CC(c3nnc(NC(=O)Cc4ccccc4C)o3)CC2=O)cc1 (stereo not drawn)	none
Cc1ccc(C(=O)Cn2c3ccccc3n3nc(CCC(=O)O)c(=O)nc23)cc1	none
O=C(c1ccccc1Cl)N1CCc2c(nc3cc(-c4ccccc4)[nH]n3c2=O)C1	none
CC(C)n1nccc1-c1nnc(NC(=O)C(C)(C)Oc2ccc(Cl)cc2)o1	mHTT-CaM PPI inh 66
O=C(CSC1CCCC1)N1CCN(c2ccc(-c3ccccn3)nn2)CC1	mHTT-CaM PPI inh 100
O=C(c1ccc(OCC2CCN(C(=O)C3CC3)CC2)cc1)N1CCCC1	none
Cc1nc2c(C(=O)N(C)CCC#N)c[nH]n2c(=O)c1Cc1ccc(F)cc1	none
O=C(Sc1n[nH]c(=O)[nH]c1=O)c1ccc(Cl)cc1	none
COc1cc(C2C(C(=O)Nc3ccc(C)cn3)=C(C)NC3=C2C(=O)CCC3)cc(OC)c1OC (stereo not drawn)	none
CC(=O)N(C)CC(=O)N1N=C(c2cccn2C)CC1c1ccc(Cl)cc1 (stereo not drawn)	mHTT-CaM PPI inh 65
CC(=O)Nc1ccc(-c2noc(C3CCN(C(=O)c4cc5ccccc5[nH]4)CC3)n2)cc1	mHTT-CaM PPI inh 98.2
Cc1nn(S(=O)(=O)c2cccc([N+](=O)[O-])c2)c(C)c1Br	none
CN1C(=O)Cc2cc(C(=O)N3CCN(c4ccccc4Cl)CC3)ccc21	none
CCn1cc2c3c(cccc31)CN(C(=O)c1ccccc1F)CC2	mHTT-CaM PPI inh 56
CC1Cc2cc(S(=O)(=O)N3CCC(N4CCCCC4)CC3)ccc2N1C(=O)C1CC1 (stereo not drawn)	none
CN(C)C(=O)Cn1c(=NC(=O)c2ccccc2F)sc2ccccc21	none
COc1ccc(N2CCN(C(=O)c3sc4cccc(F)c4c3OC)CC2)cc1	mHTT-CaM PPI inh 64
Cc1ccc(S(=O)(=O)Nc2cccc(C(=O)Nc3nnc(-c4cccs4)o3)c2)cc1	mHTT-CaM PPI inh 82
O=C1CC(c2ccc3c(c2)OCO3)CC2=C1C(c1ccc(C(F)(F)F)cc1)Nc1ccccc1N2 (stereo not drawn)	mHTT-CaM PPI inh 62
NC(=NOC(=O)c1ccc2ncsc2c1)c1ccc(Cl)cc1Cl	none (no result: mHTT-CaM PPI inh)
CN(C)c1ccc(NC(=O)CN2CCC(c3nc(-c4ccccc4Cl)no3)CC2)cc1	mHTT-CaM PPI inh 66
CC(C)CNC(=O)c1c2c(nc3ccc(F)cc13)CCC2	none
COc1cccc(C(=O)Nc2ccc(-n3nncc3-c3ccccc3)cc2)c1OC	mHTT-CaM PPI inh 57
COCCNC(=O)N(Cc1ccsc1)CC(F)(F)F	none
COC(=O)c1c(C)oc2cc(Br)c(OCC(=O)OC(C)(C)C)cc12	none
O=C(NCc1ccccc1)N1CCC2(CC1)Nc1ccccc1-n1cccc12	mHTT-CaM PPI inh 71.2
COc1ccc(S(=O)(=O)N=C2C=C(C(C)C)C(=O)C=C2C)cc1	none
COc1cc(NC(=O)c2ccccc2Br)c(OC)cc1Cl	none
CC(C)C(=O)NCCc1csc(C2CCCN(C(=O)c3ccc(C#N)cc3)C2)n1 (stereo not drawn)	none
CC1(C)C(C=C(Cl)Cl)C1C(=O)Nc1cccc(C(F)(F)F)c1 (stereo not drawn)	mHTT-CaM PPI inh 53
COc1cc(OC)c(NC(=O)C2CCN(c3cc(=O)n(C)c(=O)n3C)CC2)cc1Cl	mHTT-CaM PPI inh 59
COc1cccc(-c2cn3c(n2)N(C(=O)Cc2cccs2)CCC3)c1	mHTT-CaM PPI inh 82.4
O=C(O)c1ccc(N2N=C(C(F)(F)F)/C(=C/c3ccc(-c4ccccc4[N+](=O)[O-])o3)C2=O)cc1	mHTT-CaM PPI inh 50
CCCNc1nc(C)nc2c1c(C)nn2-c1ccc(C)cc1	none
Cc1cccc(NC(=O)CN2C(=O)C(c3ccccc3)=NC23CCCCC3)c1	none
COc1cc(CNC2CCCCCC2)c([N+](=O)[O-])cc1OC	none
O=C(c1cc2sccc2n1Cc1ccccc1F)N1CCOCC1	none
CCCN(CC1CC1)c1cc2c(c3c1ccn3C)C1CCC2C1 (stereo not drawn)	mHTT-CaM PPI inh 74
O=C(Cc1cccs1)NCCCN1CCOCC1	none
NC(=O)N1c2ccccc2C=Cc2ccccc21	none (no result: mHTT-CaM PPI inh)
c1ccc(-c2ccc(-c3ccccn3)nn2)nc1	mHTT-CaM PPI inh 100 (no result: Pf apPOL inh)
O=[N+]([O-])c1cn[nH]c1C=NO	none (no result: mHTT-CaM PPI inh)
Cc1ccc(NC(=O)N2CCC(N3CCN(Cc4ccccc4)C3=O)CC2)cc1C	none
CC(C)COc1ccc(-c2nc(C(=O)N3CCOCC3)cs2)cc1	none
O=C(/C=C/c1ccc(-c2ccc(Cl)cc2)o1)c1ccco1	mHTT-CaM PPI inh 58
O=C1c2cccnc2C(=O)N1Cc1ccc(Cl)cc1	none
O=C(NC1CC1)C1CCN(S(=O)(=O)c2ccc3[nH]c4c(c3c2)CCCCC4)CC1	none
Cc1c(N(C)S(=O)(=O)c2ccc(C(C)(C)C)cc2)c(=O)n(-c2ccccc2)n1C	none
Cc1c(F)cccc1NC(=O)c1cnc(-c2ccc(F)cc2)nc1-c1ccncc1	Pf apPOL inh 77
CN(C)c1ncncc1N1CCC(C(=O)N2CCCC2)CC1	none
Cc1ccc(NS(=O)(=O)c2ccccc2[N+](=O)[O-])cc1C	Pf apPOL inh 51
COc1ccc(OCC(=O)N2CCc3cn(C)c4cccc(c34)C2)cc1	none
Cc1noc(-c2cccs2)c1C(=O)NCCc1ccc(F)cc1	none
N#Cc1ccccc1Nc1sc(C(=O)c2ccccc2)c(N)c1C(N)=O	none
COCCn1cc2c3c(cccc31)CN(C(=O)c1ccccc1OC)CC2	mHTT-CaM PPI inh 52.1
Cc1cc(=O)n2ccc(CN3CCCCC3)c(O)c2n1	mHTT-CaM PPI inh 92
O=C(Nc1ccc2oc(-c3cccnc3)nc2c1)c1ccc(Cl)c([N+](=O)[O-])c1	none
N#CC1C(c2ccc3ccccc3n2)=CN(CC(=O)c2ccc([N+](=O)[O-])cc2)c2ccccc21 (stereo not drawn)	Pf apPOL inh 75
